This is part of a sample that, as a whole, favours compounds with a hit. Of some 83,000 tested, about 20% had one in any assay.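 Testing used 96-well plates and a 48-hour single-concentration exposure. Example: -40 means 40% of the starting cells died.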 Activity calls are given as the source filed them.
Tested on: SK-MEL-28 melanoma
Assay: NCI-60 one-dose screen, 48 h (100 = growth as untreated, 0 = no growth, -100 = all killed)
Details: 10 µM unless noted
Procedure: Growth inhibition of the SK-MEL-28 human tumor cell line is measured as a screen for anti-cancer activity. Cells are grown in 96 well plates and exposed to the test compound for 48 hours. Compounds are tested at a single concentration, which is 10^-5 M for most compounds. The reported endpoint is percent growth (GI% or GIPRCNT), where numbers from 0 - 100% represent growth inhibition, and numbers from -100% - 0 represent cell death. For example, a value of 40 represents 60% growth inhibition. A value of 0 means no net growth occurred over the course of the experiment. A value of -40 indicates 40% of cells at the beginning of the experiment died by the end of the experiment. A value of -100 means all cells are dead at the end of the experiment.
NCI-60 Human Tumor Cell Lines Screen was performed using the standard one-dose NCI protocol, which is described in more detail at https://dtp.cancer.gov/discovery_development/nci-60/default.htm.
Compounds with GIPRCNT values below 10 were considered active. Activity score was based on GIPRCNT using the following formula: […]
Score is 0 for GIPRCNT values of 100 or above, 50 for GIPRCNT values of 0, and 100 for GIPRCNT values of -100.

Row | Structure (SMILES) | growth
1 | C/C(=C(/c1ccc(O)cc1)c1ccc(OCCN2CCCC2)cc1)c1ccc(Cl)cc1 | -70% (active)
2 | COc1ccc(C(=O)c2c(N)c(C#N)cn2-c2cccc(OC)c2)cc1 | 45.8% (inactive)
3 | NS(=O)(=O)Oc1ccc2nc(Nc3ccc(F)c(F)c3)ccc2c1 | 98.5% (inactive)
4 | Cn1cc(-c2nnc(N)nc2-c2cn(C)c3ccc(F)cc23)c2cc(F)ccc21 | 103% (inactive)
5 | Cc1ccc(NC(=O)c2cc(/C=C/C(=O)NO)cc(C(F)(F)F)c2)cc1Nc1nccc(-c2cccnc2)n1 | -7.78% (active)
6 | COc1cc(/C=C/C(=O)c2ccc(N3CCN(C)CC3)cc2)ccc1F | 98.3% (inactive)
7 | CC(=O)Nc1nc2c(s1)C1=CC[C@H]3[C@@H]4CC[C@H](C(C)=O)[C@@]4(C)CC[C@@H]3[C@@]1(C)CC2 | 49% (inactive)
8 | CC[C@@](C)(NC(=O)C(C)(C)NC(=O)[C@@H](NC(=O)[C@@H]1CCCN1C(=O)C(C)(C)NC(=O)[C@H](CC(C)C)NC(=O)CNC(=O)C(C)(C)NC(=O)[C@@H](NC(=O)C(C)(C)NC(=O)[C@H](CCC(N)=O)NC(=O)[C@H](C)NC(=O)C(C)(C)NC(=O)[C@H](C)NC(=O)C(C)(C)NC(=O)[C@H](C)NC(=O)C(C)(C)NC(C)=O)C(C)C)C(C)C)C(=O)N[C@@H](CCC(N)=O)C(=O)N[C@@H](CCC(N)=O)C(=O)N[C@H](CO)CC1CCCCC1 | 26.9% [5 µM] (inactive)
9 | CC1CCN(S(=O)(=O)c2ncsc2-c2ccccc2)CC1 | 75.3% (inactive)
10 | CCOC(=O)c1c(NC(=O)c2ccc(C(C)(C)C)cc2)sc2cc(OCCN3CCCCC3)ccc12 | 104% (inactive)
11 | O=C(CN1C(=O)CSC1=O)Nc1ccc(C(=O)/C=C/c2cc3ccccc3nc2Cl)cc1 | 95.4% (inactive)
12 | O=S(=O)(NCCCNc1nccc(-n2cnc3ccccc32)n1)c1ccc(F)cc1 | 97.9% (inactive)
13 | COc1cc2cc(Oc3ccc(NC(=O)c4cccc(C(F)(F)F)c4)cc3)c(C)nc2cc1OCCN(C)C | 72.2% (inactive)
14 | CN(C)C(=O)c1ccccc1-n1cnc2ccccc2c1=O | 103% (inactive)
15 | O=C(CN1CCN(c2cc(=O)n(-c3ccccc3)c3ccccc23)CC1)Nc1ccc([N+](=O)[O-])cc1 | 101% (inactive)
16 | O=C(Nc1ccc(-c2nc(-c3cccc(O)c3)c(-c3ccnc(Br)c3)[nH]2)cc1)c1ccccc1 | 34.2% (inactive)
17 | CCCCCCNC(=O)Oc1ccc(/C(=C(/C)c2ccc(OC)cc2)c2ccc(OCCN3CCCC3)cc2)cc1 | 60.3% (inactive)
18 | C=CCn1c(SCC(=O)Nc2cccc(C(=O)/C=C/c3cccc([N+](=O)[O-])c3)c2)nc2ccccc2c1=O | 95.4% (inactive)
19 | CC(=O)Nc1ccc(NC(=O)Nc2cccc(-c3nc(-c4ccc(NC(=O)c5cccnc5)cc4Cl)no3)c2)cc1C(F)(F)F | -81.8% (active)
20 | COc1cc(O)c2c(c1)[C@H]1O[C@@H]1C[C@H](O)[C@H](O)C(=O)/C=C\C[C@H](C)OC2=O | 6.98% (active)

Row | Structure (SMILES) | growth
21 | CSc1ccc(/C(=N/N=C(N)N)c2ccccc2)cc1 | 65.5% (inactive)
22 | COc1ccc(-c2ccc3c4c(cccc24)C(=O)N(N2C(=O)c4cccc5cccc(c45)C2=O)C3=O)cc1 | 106% (inactive)
23 | COc1cc([C@H]2OC[C@H]3[C@@H]2CO[C@@H]3c2ccc(O)c(OC)c2)ccc1O | 93.5% (inactive)
24 | COc1cnc2c(c1)C(=O)c1c-2n(CCCn2ccnc2)c(=O)c2cc(OC)c(OC)cc12 | 45.5% (inactive)
25 | Cc1nn(-c2ccc(Cl)cc2)c(C)c1N=Nc1ccc2oc(=O)ccc2c1 | 82.5% (inactive)
26 | C#C[C@]1(O)CC[C@H]2[C@@H]3CC=C4c5sc(Nc6cccc(Cl)n6)nc5CC[C@]4(C)[C@H]3CC[C@@]21C | -59.9% (active)
27 | O=C1[C@H]2Cc3c([nH]c4ccccc34)[C@H](c3ccc(Cl)cc3)N2C(=O)CN1C1CCN(Cc2c(Cl)cccc2Cl)CC1 | 98.8% (inactive)
28 | COc1ccc(-c2nnc(SCc3ccc(O)c4ncccc34)n2-c2ccccc2)cc1 | 20.2% (inactive)
29 | COc1cc(C2=NN(C(C)=O)C(c3ccc(N4CCOCC4)cc3)C2)cc(OC)c1OC (stereo not given) | 104% (inactive)
30 | CCN1CCN(c2cc(C(=O)Nc3nc4ccc(Oc5ccnc(C(=O)NC)c5)cc4s3)cc(C(F)(F)F)c2)CC1 | 76.8% (inactive)
31 | C#Cc1ccc(NC(=O)c2ccc(/C=C/C(=O)c3nccn3C)cc2)c(F)c1 | 84% (inactive)
32 | C[C@H]1[C@H](C)CC[C@]2(COC(=O)c3cccnc3)CC[C@]3(C)C(=CC[C@@H]4[C@@]5(C)CCCNC(C)(C)[C@@H]5CC[C@]43C)[C@H]12 | 75% (inactive)
33 | CNC(=O)c1cc(N2CCc3cc(NC(=O)Nc4ccc(Cl)c(Cl)c4)ccc32)ccn1 | 86.5% (inactive)
34 | Cc1nc(-c2cc3ccccc3c(N3CCN(C)CC3)n2)cs1 | 107% (inactive)
35 | Nc1nc(-c2cccc([N+](=O)[O-])c2)c(N=Nc2ccccc2Cl)s1 | 93.7% (inactive)
36 | C#C[C@]1(O)CC[C@H]2[C@@H]3CC=C4c5sc(Nc6nc(C)cc(OC)n6)nc5CC[C@]4(C)[C@H]3CC[C@@]21C | 21.1% (inactive)
37 | COc1ccc(-c2nc(SCC(C)C)nc(N/N=C\c3cccc([N+](=O)[O-])c3)c2C#N)cc1 | 77.7% (inactive)
38 | CC(C)c1nn(-c2ccccc2)c(N2CCCCC2)c1/C=N/NC(N)=S | 109% (inactive)
39 | O=C1Nc2ccc(Cl)cc2/C1=C/c1ccc(OCc2ccc(F)cc2)cc1 | 96.3% (inactive)
40 | CCc1ccc(NC(=O)N[C@@H](Cc2cc(F)cc(F)c2)C(=O)N[C@@H]2C(=O)N3CCC[C@H]3C(=O)N3CCO[C@H](C)[C@H]3C(=O)N[C@@H](CO)C(=O)N3C[C@H](C)C[C@H]3C(=O)O[C@H]2C)c(F)c1 | 43.4% (inactive)
